# Mdm2-MdmX inh: inhibitors of human Mdm2-MdmX association, primary screen, cell-based, luminescence, split luciferase, SaOS-2, uHTS; inhibition, % at 8 µM; AID 485346, 2010; actives 3% (n = 330,000); SaOS-2 split-luciferase Mdm2/MdmX complementation; Protein Mdm4 (Homo sapiens) + E3 ubiquitin-protein ligase Mdm2 (Homo sapiens), …;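 active = inhibition of at least 50% at 8 µM in the primary screen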
# KKLEB cytotox: cytotoxicity in KKLEB CF airway cells, primary screen, cytotoxicity control for CF NF-kB inhibitor project, cell-based, uHTS, fluorescence assay plates; KKLEB CF airway cells viability, ATPlite luminescence, overnight; active compounds read low; cells stimulated with P. aeruginosa culture filtrate; activity change (cytotoxicity), % at 5 µM; actives 0.36% (n = 360,000); AID 602141, 2011;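 active = corrected activity change at or below -50% at 5 µM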
# LGR2 inh: inhibitors of bursicon-induced LGR2 CRE-luciferase signal, primary screen, cell-based, HEK293, CRE-luciferase reporter, bursicon stimulation | bursicon-stimulated, 4 h | actives 0.35% (n = 380,000) | Drosophila bursicon receptor LGR2 (rickets) | inhibition, % at 9.99 µM;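 active = drop in luminescence signal, shown as inhibition above about 50% in the replicate tests, limit read from the data, passing the limit was not always enough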;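 note: agonist challenge used bursicon conditioned medium at about half maximal strength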
# HSP90 refold inh: HSP90 inhibitors, primary screen, cell lysate, luminescence; Heat shock protein HSP 90 (rabbit reticulocyte lysate; luciferase refolding); Rabbit reticulocyte lysate, luciferase refolding luminescence, 3 h; inhibition, % at 5.6 µM; actives 0.91% (n = 290,000); AID 1789, 2009;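 active = inhibition above the screen-wide mean plus 3 SD, computed separately per campaign, cut at about 16% in these data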;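 note: 0% = DMSO wells and 100% = 60 µM geldanamycin wells; inhibitors lower the luminescence because luciferase stays unfolded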
# CF NFkB inh: inhibitors of PAF-induced NF-kB signaling, primary screen, cell-based, GFP fluorescence, uHTS | actives 0.86% (n = 360,000) | AID 588850, 2011 | inhibition, % at 5 µM | KKLEB NF-kB-GFP reporter, GFP fluorescence overnight;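 active = at least 50% inhibition at 5 µM, scaled per plate between neutral and stimulator controls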;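 note: PAF is a Pseudomonas aeruginosa culture filtrate used as stimulus; plate controls were PAF-stimulated DMSO wells for no effect and unstimulated DMSO wells for full effect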
# Peg3 prom inh-1: Peg3 promoter-driven luciferase inhibitors, primary screen, cell-based, HeLa, luciferase luminescence. HeLa PEG-Prom luciferase reporter, overnight. inhibition, % at 20 µM. actives 1.7% (n = 360,000). AID 588405, 2011;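 active = inhibition of at least 50% at 20 µM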
# Mdm2-MdmX conf: Mdm2-MdmX complex disruptors, retested hits, confirmation, luminescence, single concentration; AID 489028, 2010; actives 55% (n = 10,000); Mdm2-MdmX binding, luminescent assay; shares compounds with Mdm2-MdmX inh; inhibition, % at 8 µM
# FLuc counter: full-length luciferase signal inhibition, confirmation, counter-screen for Mdm2/MdmX interaction inhibitor project, cell-based, single concentration, SaOS-2 | inhibition, % at 8 µM | shares compounds with Mdm2-MdmX inh | SaOS-2 full-length luciferase counterscreen, luminescence | actives 77% (n = 6,200);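 active = mean inhibition at 8 µM reaching about 37%, which flags the compound as non-specific, limit read from the data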;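 note: p53-null SaOS-2 cells with luciferase driven by a doxycycline-inducible promoter; compound on cells about two nights before reading with doxycycline added after day one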
# Peg3 prom inh-2: Peg3 promoter reporter inhibitors, retest, confirmation, cell-based, HeLa, luciferase reporter, single concentration | shares compounds with Peg3 prom inh-1 | HeLa PEG-Prom luciferase reporter, luminescence, overnight | inhibition, % at 20 µM | actives 84% (n = 1,300);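 active = at 20 µM dose, 40% or more inhibition averaged across four replicates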
# CF NFkB conf: inhibitors of PAF-induced NF-kB signaling, retest, confirmation, cell-based, GFP fluorescence, single concentration; shares compounds with CF NFkB inh; KKLEB CF airway cells, overnight; inhibition, % at 5 µM; actives 64% (n = 1,300);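 note: stimulus PAF is a Pseudomonas aeruginosa filtrate and not platelet activating factor; plate controls were DMSO wells with stimulus for no effect and unstimulated DMSO wells for full effect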
# Active calls of the source: *; x = no result given. Rows were chosen to be rich in hits. Some 3.6% of all compounds tested hit in one or more screens of this group. Cut-off read from the data, not from the text of the source, unless noted: active = inhibition above about 40%; inactive = the rest.
SMILES,Mdm2-MdmX inh,KKLEB cytotox,LGR2 inh,HSP90 refold inh,CF NFkB inh,Peg3 prom inh-1,Mdm2-MdmX conf,FLuc counter,CF NFkB conf,others
c1ccc(N2CCN(c3ncnc4sc5c(c34)CCC5)CC2)cc1,67*,5,x,5,59*,5,56*,39*,42*,
O=C(C[C@@H]1CC[C@@H]2[C@H](COC[C@H](O)CN2C(=O)Nc2cccc(Cl)c2)O1)N1CCCCC1,x,x,-11,x,x,x,x,x,x,
CC=Cc1ccc2n(c1=O)C[C@H]1[C@H](CO)[C@@H](C(=O)NCc3ccccn3)[C@@H]2N1CC1CC1 (mixture of isomers),x,x,-5,x,x,x,x,x,x,
O=c1[nH]c(=O)n(-c2ccccc2)c2c1C(C(F)(F)F)(C(F)(F)F)N=C(CCC1CCCCC1)N2,50,-3,3,-1,7,22,x,x,x,
CN(C(=O)COc1ccccc1C(=O)NCCOc1ccccc1)c1ccccc1,85*,-26,88*,1,57*,106*,96*,41*,23,
Cc1ccc(C)c(CN2CCC(CNC(=O)Nc3ccc(F)c(Cl)c3)CC2)c1,69*,-15,19,-2,16,68*,33,56*,x,Peg3 prom inh-2=98*
CCCC#Cc1ccc2c(c1)O[C@@H](CN(C)C(=O)c1ccccn1)[C@@H](C)CN([C@@H](C)CO)S2(=O)=O,x,x,2,x,x,x,x,x,x,
Cc1ccc(NC(=O)C2CCN(C(=O)c3ccco3)CC2)cc1,-7,9,8,-6,-10,-3,x,x,x,
O=C(Nc1ccccc1)N[C@@H]1CC[C@@H](CCNS(=O)(=O)c2cccc(F)c2)O[C@H]1CO,x,x,11,x,x,x,x,x,x,
O=C(CCCCCn1c(=S)[nH]c2ccc(N3CCOCC3)cc2c1=O)NCc1ccccc1Cl,8,-6,9,1,11,10,x,x,x,
O=C(C[C@@H]1C=C[C@H](NC(=O)C2CCOCC2)[C@H](CO)O1)NCc1ccccc1Cl,x,x,3,x,x,x,x,x,x,
Cc1cc2sc3ccc(C#CC4(O)CCCCC4)cc3c(=O)c2cc1C,94*,-40,x,x,-4,99*,97*,54*,x,Peg3 prom inh-2=97*
CCn1c(=O)c2c(cnn2C)c2ccccc21,81*,-15,x,-1,72*,4,12,x,78*,
Cn1cc([N+](=O)[O-])c(C(=O)Nc2ccc(-c3nc4ccccc4o3)cc2)n1,52*,-36,-50,1,68*,51*,49*,43*,-87,
CCOC(=O)CS(=O)(=O)c1nc(-c2ccccc2)cc(C(F)(F)F)n1,101*,-21,x,9,79*,105*,98*,0,60*,
COc1ccc2[nH]cc(C(=O)CCl)c2c1,95*,-40,18,1,82*,107*,100*,51*,113*,Peg3 prom inh-2=97*
CCCCCCCNC(=O)C1(CC2CC(c3cccc(Br)c3)=NO2)CCNCC1 (stereo unspecified),100*,-23,x,-1,26,99*,85*,60*,x,Peg3 prom inh-2=99*

# Screening results from PubChem.
